The source of these data is PubChem BioAssay AID463173 (ICCB-Longwood Screening Facility, Harvard Medical School, 2010).

Among all 52,000 compounds or so, about 4,300 (8.3%) were called active. The sample as a whole holds a higher share of actives than the screen did. Unmarked numbers belong to inactive results. Rule as the data show it: active = survival mostly below about 52% (no sharp cut-off); inactive = mostly above about 56%.

In this test the test system is DeltatarO mutant. Briefly: growth inhibition of S. aureus wild type versus tarO mutant, primary screen, teichoic acid synthesis inhibitors, RN4220, OD600 (AID 463173). The settings on record: OD600, 18 h, hits give low values, screened at 18.75 µg/mL (by protocol).
For `Cc1cccc2c1-c1sc(C(=O)N(C)c3cccc(C(F)(F)F)c3)cc1CO2`, the survival was 52%. Regarding `Cc1cc(N2CCN(c3cccc(C(F)(F)F)c3)CC2)n2nc(-c3ccccc3C)nc2n1`, the survival is 2% (active). As to `COc1ccccc1CNC(=O)Cn1nc(C)c2nn(-c3ccc(Cl)cc3)c(C)c2c1=O`, the survival is 63%. With `CCN(CC)c1ccc(C=C2C(=O)OC3(CCCC3)OC2=O)cc1` the figure was 83%; with `O=C(NCC1CCCO1)c1cc2ccccc2oc1=O` (stereo unspecified), 80%; with `Cc1cc(F)ccc1S(=O)(=O)NCC(c1ccco1)S(=O)(=O)c1cccs1` (stereo unspecified), 118%. For `Cc1ccc(-c2cc(C(=O)Oc3ccc(C#N)cc3)no2)cc1`, the survival is 97%. `COc1ccc(C(C(=O)Nc2ccc(C(C)C)cc2)N(C)C(=O)Cc2cccs2)cc1` (stereo unspecified): the survival is 127%. With `Cn1nc(-c2ccccc2)c(-c2ccccc2)c(C(=O)Nc2ccc(S(N)(=O)=O)cc2)c1=O` the figure was 49% (active); with `COc1ccccc1C(=O)Nc1ccc(S(=O)(=O)Nc2nc(C)cc(C)n2)cc1`, 61%; with `Cc1cccc(-c2noc(CN(C(=O)c3ccc(C)c(C)c3)C(C)C)n2)c1`, -3% (active). With `CC(=O)Nc1ccccc1-c1nc2ccccc2n(CC(=O)Nc2cccc(C(F)(F)F)c2)c1=O`, the survival is 45% (active).

In the case of `COc1cccc(N2C(=O)CSC23C(=O)N(Cc2ccccc2)c2ccccc23)c1` (stereo unspecified), the survival was 80%. For `COc1cccc(-c2nc(SCC(=O)NCC3CCCO3)c(-c3ccc(Cl)cc3)[nH]2)c1` (stereo unspecified), the survival was 63%. Turning to `O=C1CC(c2nnc(Cc3c(F)cccc3Cl)o2)CN1c1ccccc1` (stereo unspecified), the survival is 129%.

Consider `COc1ccc(-c2noc(CNC(=O)COc3cccc(C)c3C)n2)cc1`, for which the survival is 51%. For `CCC(CC)C(=O)Nc1nnc(C(C)(C)C)s1` the value was 95%; for `CCN1C(C(=O)c2ccccc2)=C(OC(=O)C(C)C)c2ccccc2S1(=O)=O`, 67%; for `COc1cccc(NC(=O)CSc2nnc(NC(=O)NC3CCCCC3)s2)c1`, 75%. For `Cc1cccc(-c2c3c(nc4ncnn24)-c2ccccc2C3=O)c1`, the survival was 74%.

For the molecule `O=C(Cn1c(SCc2ccccc2F)nc2ccncc21)Nc1ccccc1C(F)(F)F`, the survival is 66%.

For the molecule `COc1ccc2nc(NC(=O)c3ccc(S(=O)(=O)N4CCC(C)CC4)cc3)sc2c1`, the survival was 91%. With `CCCCN(Cc1cc2cc(C)ccc2[nH]c1=O)C(=O)c1cccc(Cl)c1`, the survival was 72%. Consider `Cn1ncc2nc(SCC(=O)Nc3ccc(Br)cc3F)n(Cc3ccccc3)c(=O)c21`, for which the survival is 29% (active). Consider `CCN1C(=O)C2(c3ccccc31)c1c(oc3ccccc3c1=O)C(=O)N2CCOC` (stereo unspecified), for which the survival is 67%. As for `COc1ccc2c(c1)c1c(c(=O)n(Cc3ccccc3)c(=O)n1CC(=O)Nc1ccccc1F)n2C`, the survival is 109%. With `COc1cccc(C(=O)NCC(=O)OCc2cc(=O)n3nc(C)sc3n2)c1`, the survival is 116%.

Regarding `COc1ccc(-c2cc(C(F)(F)F)nc(SCCC(=O)Nc3ccc(OC)c(OC)c3)n2)cc1`, the survival was 40% (active). With `N#Cc1ccccc1NC(=O)CSc1ncn[nH]1` the figure was 164%. On to `Cc1ccc(C(=O)Nc2ccc(-c3nc4ccccc4o3)cc2)cc1Cl`, for which the survival is 68%.

Regarding `O=C(Nc1ccc(F)cc1F)N1CCc2c(sc3c2CCCC3)C1c1ccc(F)cc1` (stereo unspecified), the survival was 93%. For the molecule `CN(C)c1ccc(CNC(=O)c2sc3ncccc3c2-n2cccc2)cc1`, the survival is 102%. Consider `COc1ccc(NC(=O)CC2C(=O)N(c3cccc(OC)c3)C(=O)N2Cc2cccnc2)cc1` (stereo unspecified), for which the survival was 94%. With `Cc1cc(C)cc(-n2ccn(Cc3ccc(F)cc3)c(=O)c2=O)c1` the figure was 71%; with `COc1cc(C(=O)N2CCN(CCc3ccccn3)CC2)cc(OC)c1OC`, 66%; with `Cc1ccc(Sc2c(C)nn(C(C)(C)C)c2OC(=O)C(C)(C)C)cc1`, -10% (active). On to `O=C(NCC(c1cccnc1)N1CCc2ccccc21)c1cccc(Br)c1` (stereo unspecified), for which the survival is 41% (active).

In the case of `Cc1cccc(Nc2cc(C)nc3nc(Cc4ccc(Cl)cc4)nn23)c1`, the survival is 36% (active). In the case of `COc1ccc(CNC(=O)CCc2c(C)c3cc4c(C)coc4cc3oc2=O)cc1`, the survival is 75%. For `Cc1ccccc1CNC(=O)CCCn1c(=O)c2cccn2c2cccnc21` the value was 114%; for `Cc1ccc(NC(=O)[C@H](Cc2ccccc2)N2Cc3ccccc3C2=O)cc1`, 81%. `COc1ccc(NC(=O)Cn2c(=O)n(-c3cccc(C)c3)c(=O)c3c2c2cc(C)ccc2n3C)cc1OC`: the survival was 79%. On to `COC(=O)c1ccc2c(=O)n(CCCCCC(=O)NCc3ccc(OC)cc3)c(=O)[nH]c2c1`, for which the survival was 71%. As for `CN(C)c1ccc(CNC(=O)CCCN2C(=O)c3cccnc3Oc3ccc(Cl)cc32)cc1`, the survival was 81%. For `CC(=O)c1ccc(NC(=O)Cn2cc(S(=O)(=O)Cc3ccccc3Cl)c3ccccc32)cc1` the value was 74%. Consider `CCOc1ccccc1N1CC(c2nc3ccccc3n2Cc2c(C)cc(C)cc2C)CC1=O` (stereo unspecified), for which the survival is 92%.

Consider `CN(C)c1ccc(-c2nc3ccc(Cl)cn3c2Nc2ccc3c(c2)OCCO3)cc1`, for which the survival is 143%.

As for `CNc1oc(-c2ccc(COc3ccc(C)cc3)o2)nc1C#N`, the survival was 77%. Consider `COc1cc(-c2nc3cnccn3c2Nc2ccc(C(C)C)cc2)ccc1O`, for which the survival is 66%. Turning to `CC(C)Sc1nc2sc3c(c2c(=O)n1-c1ccccc1)CCCC3`, the survival is -3% (active).

Regarding `Fc1ccc(CNc2nc3c(-c4ccc(F)cc4)nnn3c3ccccc23)cc1`, the survival is 105%. For `O=C(NCc1ccc2c(c1)CCN2C(=O)c1ccc(F)cc1)c1ccco1` the value was 115%; for `COc1ccc(CNS(=O)(=O)c2cc3c(cc2Cl)N(C(C)=O)CCO3)cc1`, 74%; for `Cn1c2c(c(=O)n(C)c1=O)C(c1ccccc1[N+](=O)[O-])CC(=O)N2` (stereo unspecified), 93%. For `Cc1ccc(-c2nnc(SCC(=O)NCCC(C)C)nc2-c2ccc(C)cc2)cc1` the value was 104%; for `CN(C)c1ccc(C(=O)Nc2c(C(=O)NC(C)(C)C)oc3ccccc23)cc1`, 57%; for `NC(=O)c1ccc2nc(N)sc2c1`, 102%. For the molecule `O=C(Cn1c(=O)sc2ccccc21)Nc1ccc(O)cc1`, the survival was 70%. `Cc1ccc(C(=O)NCCSc2c(C)[nH]c3ccccc23)cc1C`: the survival was 55%. Regarding `COc1cccc(C(=O)Nc2nc(-c3ccc(Br)cc3)ns2)c1`, the survival was 65%. With `CCOc1ccc(NC(=O)c2ccc3[nH]c(C)cc(=O)c3c2)cc1` the figure was 79%; with `CCSc1nc2c([nH]c3ccccc32)c(=O)n1-c1ccc(OC)cc1`, 46% (active); with `Cc1ccccc1Oc1nc2c(c(=O)n(C)c(=O)n2C)n1Cc1ccc(Br)cc1`, 143%.

Consider `C=Cn1c(=N)n(C)c2ccccc21`, for which the survival is 70%. In the case of `COc1ccc(N(C(=O)c2ccc(Cl)cc2)S(=O)(=O)c2ccc(C)cc2)cc1`, the survival was 68%. On to `CCc1nnc2c3ccccc3nc(Nc3cc(C)cc(C)c3)n12`, for which the survival is 26% (active). On to `Cc1ccc(-c2noc(CSc3nnc(C)n3-c3ccc(C)cc3)n2)cc1`, for which the survival was 101%. As for `O=C(Nc1sc2c(c1C(=O)NCc1ccco1)CCCC2)c1cc(=O)c2cc(Cl)ccc2o1`, the survival is 38% (active). With `CCOc1ccc(C(=O)Nc2nnc(SCc3cc(=O)c4cc(C)ccc4[nH]3)s2)cc1`, the survival is 91%. For `COCCNC(=O)CSc1nc(-c2ccc(C)cc2)[nH]c1-c1ccc(OC)cc1` the value was 84%. Turning to `CC(C)(C)NC(=O)CSc1nc(-c2ccc(F)cc2)cc(C(F)(F)F)n1`, the survival is 72%. On to `O=C(O)c1ccc(-c2nc3ccccc3[nH]2)cc1`, for which the survival is 86%. Take `Cc1nc(-c2cccc(NC(=O)Nc3ccccc3C(F)(F)F)c2)no1`: the survival is 130%.

With `CCN(CC)c1ccc(NC(=O)CN2C(=O)c3cccnc3Sc3ccccc32)c(C)c1`, the survival is -2% (active).

Regarding `O=C1CSC(=O)N1CCOc1ccc(F)cc1`, the survival is 80%.

Take `COc1ccc(NS(=O)(=O)c2ccc3c(c2)CCN3C(=O)C2CC2)cc1OC`: the survival is 86%.

As for `Cc1ccc(C(C)C)c(OCCn2cc(C(=O)c3ccco3)c3ccccc32)c1`, the survival was 35% (active). With `O=C(NCc1cccc(F)c1)c1ccc(-n2cnc3cccnc32)cc1`, the survival was 97%. As for `Cc1ccc(C(=O)Nc2nnc(S(=O)(=O)N(C)Cc3ccco3)s2)cc1`, the survival is 39% (active). `CCN1c2ccccc2-c2nc(SCC(=O)Nc3cc(F)ccc3F)ncc2S1(=O)=O`: the survival was 118%. For the molecule `COc1ccc(Br)cc1CNC(=O)c1cc2c(=O)n(C)c3ccccc3c2s1`, the survival is 94%. With `Cc1ccc(CN(C(=O)Nc2cccc(Cl)c2)c2ccccn2)cc1`, the survival is 40% (active). Take `Cc1cccc(-n2c(CCN3C(=O)c4ccccc4C3=O)nc3ccccc3c2=O)n1`: the survival is 87%. With `CC(C)CNCC1OCc2ccccc2CO1` the figure was 98%.

On to `Cc1ccc(Nc2c3c(nc4nc(-c5cccs5)nn24)CCCC3)cc1F`, for which the survival is 20% (active).

Take `Cc1nn(Cc2noc(C(=O)NCc3cccc(F)c3)n2)c(C)c1Br`: the survival was 71%.
